FMDV inh: antivirals against foot and mouth disease virus | FMDV antiviral cell-based qHTS | Potency, µM (series often up to 57.9 µM), inactives show at the top dose activity change, negative = inhibition, hits mostly inhibitors | actives 1.2% (n = 410,000) | AID 1159524; calls by dose curve; tested in HEK293T cells; note: read-out not given here; potency is the fitted concentration of half-maximal effect; % is set by controls: 0 for no effect and ±100 for the full control effect; nearly all actives have a fitted effect of over 45% in size
HCV inh: HCV inhibition; Huh7.5.1 HCVcc-Cre infection, luciferase reporter, 44 h; Potency, µM (doses to about 41.8 µM), inactives show at the top dose activity change, negative = inhibition, actives largely listed as inhibitors; actives 3.4% (n = 340,000); AID 651820; active = well fitted inhibition curve with a large enough effect; inconclusive = small, poorly fitted or top-dose-only effect, or another doubt; inactive = no such curve, though single readings can be large or run the other way; note: potency is the fitted concentration of half-maximal effect; % is set by controls: 0 for no effect and ±100 for the full control effect
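Whole-lifecycle infectious HCVcc-Cre system; cells 1,000/well, compound then virus (~0.5 moi) added 4 h after plating, 44 h culture. Luciferase read 15 sec following 15 min substrate incubation, room temp.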
Lassa entry inh: Lassa virus entry inhibition; Lassa virus pseudotype entry inhibition, cell reporter; Potency, µM (top dose mostly 37.9 µM), for inactives: at the highest dose activity change, negative = inhibition, actives largely listed as inhibitors; actives 1.2% (n = 300,000); calls by dose curve; tested in HEK293 cells; note: potency is the fitted concentration of half-maximal effect; % is set by controls: 0 for no effect and ±100 for the full control effect; nearly all actives have a fitted effect of over 50% in size
Marburg entry inh: inhibitors of Marburg virus binding or cell entry | Marburg virus pseudotyped entry inhibition, cell reporter | Potency, µM (highest dose often 37.8 µM), for inactives: at the top dose activity change, negative = inhibition, most hits filed as inhibitors | actives 1.8% (n = 300,000); calls by dose curve; tested in HEK293 cells; note: potency is the fitted concentration of half-maximal effect; % is set by controls: 0 for no effect and ±100 for the full control effect
HCMV antiviral: human cytomegalovirus inhibition; HFF cells, HCMV-luciferase reporter, 72 h; stronger effect = lower value; activity change, negative = inhibition, % at 57.5 µM; actives 4.5% (n = 410,000); AID 1259415; in the data active = activity change below about -60%; inconclusive = no clear call, values can overlap the other calls; inactive = above about -39%; note: % is set by controls: 0 for no effect and ±100 for the full control effect
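Inhibition of viral replication was scored as loss of reporter luminescence in HFFs infected with HCMV-luciferase (MOI 1 PFU/cell) for 72 h; compounds tested at 2 doses, normalized to buffer and Salinomycin controls.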
SARS PLP yeast: blocks SARS-CoV papain-like protease in a yeast assay; S. cerevisiae expressing SARS-CoV PLpro, growth rescue; Potency, µM (top dose mostly 32.9 µM), inactives show at the top dose activity, positive = growth rescue, hits mostly activators; actives 0.19% (n = 330,000); calls by dose curve; note: potency is the fitted concentration of half-maximal effect; 0% is about no effect; nearly all actives have a fitted effect of over 55% in size
Numbers without * were called inactive; ? = inconclusive; . = no result given; ! = not active in a repeat; [ ] = another dose, or the depositor's remark. The list is not random: actives were taken first. Their share in the collection is about 8%.

SMILES	FMDV inh	HCV inh	Lassa entry inh	Marburg entry inh	HCMV antiviral	SARS PLP yeast
CC(=O)Nc1sc(-c2ccccc2)nc1-c1ccccc1	-4%	11µM*	-1%	-17%[14.2 µM]	-37	-3%
CCO[C@@H]1OC(C(=O)NCc2nc3ccccc3[nH]2)=C[C@H](C(C)(C)C)[C@H]1CCCO	-29%	-9%	.	.	-80*	.
CCOC(=O)c1sc(NC(=O)CNCc2ccccn2)c(C(=O)OCC)c1C	?	4%	?	?	-11	-1%
Cc1nc(C)c(-c2ccc(SCC(=O)Nc3cccc(F)c3)nn2)s1	?	14µM*	?	?	?	-2%
COc1cc(-c2ccc(Cl)cn2)cc2c1OCCN(S(=O)(=O)C[C@]13CC[C@H](CC1=O)C3(C)C)C2	-3%	.	.	.	.	.
CN1CCN(c2ncc3nc(-c4cccc(C#N)c4)c(=O)n(CCc4ccccc4)c3n2)CC1	-7%	.	.	.	.	.
COc1ccc(-c2oc(NC(C)=O)c(C#N)c2-c2ccc(OC)cc2)cc1	-11%	-16%	7%	-1%	23	1%
CCn1cc(C(=O)NCCc2ccccc2)c(=O)c2cc(F)c(N3CCN(C)CC3)cc21	24%	10µM*	5%	-2%	35	4%
CNC(=O)C1CCC(Cn2c(=O)c3sccc3n(CC(=O)NCc3ccccc3)c2=O)CC1 (centres undefined)	-7%	.	-2%[46.1 µM]	.	41	.
Cc1ccc2c(c1)S/C(=C/c1ccc[n+](C)c1)N2CCO	-14%	?	-21%[46.1 µM]	?	-77*	-6%
COc1cccc(CN2C(=O)c3ccccc3Sc3ccc(C(=O)NCc4ccccc4)cc32)c1	4%	.	-15%[46.1 µM]	?	-12	.
CN(C)S(=O)(=O)c1cccc(NC(=O)c2ccc(OC(F)(F)F)cc2)c1	?	?	?	?	-95*	-1%
COc1ccc(CNc2nc(-c3c(C)noc3C)nc3ccccc23)c(OC)c1	-13%	.	.	.	.	.
CC(=O)OCCNc1cc(Sc2nc3ccccc3[nH]2)c2nonc2c1[N+](=O)[O-]	35µM*	?	0%	24%	27	-15%
COCCn1nnnc1C(c1ccccn1)N1CCN(c2cccc(C)c2C)CC1 (centres undefined)	?	1%	-28%	-25%	-6	0%
O=C(NCCc1ccccc1)c1ccc(CSc2nc3ccncc3n2Cc2ccc(F)cc2)cc1	-17%	.	-28%[46.1 µM]	7%[46.1 µM]	-39	.
COC(=O)c1ccc(CNC(=O)c2ccc(S(=O)(=O)N(C)c3ccccc3OC)cc2)cc1	-25%	8.9µM*	.	.	-13	-4%[6.58 µM]
Cc1ccc(C(=O)/C=C\NCc2ccccc2)cc1	10%	-15%	1%	?	9	-34%
N#C/C(=C/c1ccc(N2CCCCCC2)o1)c1cccc(F)c1	-46%	?	3%	?	-81*	-21%
CCC(C)Sc1cc(C(F)(F)F)c(C(=O)Nc2ccc(Cl)cc2)cn1 (centres undefined)	?	22µM*	?	?	-33	-2%
COc1cccc(NC(=O)C2CCN(S(=O)(=O)c3ccc4c(c3)CC(C)N4C(C)=O)CC2)c1 (centres undefined)	-17%	?	.	.	?	-10%
CNc1ccc(Br)cc(C(=O)/C=C/c2ccc(Cl)cc2Cl)c1=O	10µM*	?	?	?	23	-1%
COc1ccc(NC(c2ccc(F)cc2)c2nnc(-c3ccccc3Cl)o2)cc1Cl (centres undefined)	-8%	.	-25%[46.1 µM]	-18%[46.1 µM]	9	.
O=[N+]([O-])c1cccnc1N1CCC(c2cc(-c3ccc(Cl)cc3Cl)n[nH]2)CC1	0%	22µM*	?	?	-17	-22%
O=C(Nc1ccc(Br)cc1)c1cccc(S(=O)(=O)N2CCc3ccccc32)c1	?	.	?	.	-61*	.
SMILES	FMDV inh	HCV inh	Lassa entry inh	Marburg entry inh	HCMV antiviral	SARS PLP yeast
COc1ccc(S(=O)(=O)N2CCN(Cc3c[nH]c4ccccc34)CC2)cc1	-18%	8%	11%	6%[46.1 µM]	66	-2%
CCc1ccc(Oc2c(C(F)(F)F)oc3c(CN4CCCC(C)C4)c(O)ccc3c2=O)cc1 (centres undefined)	-4%	.	27%[46.1 µM]	-5%[46.1 µM]	-16	.
COCCn1c(SCCCC(=O)c2ccc(Br)cc2)nnc1-c1ccncc1	?	7.9µM*	?	?	-71*	-8%
C=CCN(c1ccccc1)S(=O)(=O)c1cccc(C(=O)N2CC(C)CC(C)C2)c1 (centres undefined)	-14%	7.1µM*	?	?	-85*	-3%
O=C(CCCCn1c(=O)[nH]c2ccsc2c1=O)N1CCN(c2cccc(C(F)(F)F)c2)CC1	40µM*	.	-17%[46.1 µM]	?	?	.
Cc1ccc(S(=O)(=O)N2CCC(=O)N(C(COCc3cccc(C)c3)Cc3ccccc3)CC2)cc1 (centres undefined)	-22%	?	15µM*	?	-6	-11%
CCOC(=O)c1[nH]c(C)c(C(=O)NCCc2ccccc2)c1C	42%	.	-18%[46.1 µM]	-18%[46.1 µM]	75	.
COc1ccc(OC)c(CNC(=O)Nc2cn(CC(C)C)c(=O)c3ccccc23)c1	-8%	.	-6%[46.1 µM]	.	-5	.
COc1ccc2c(c1)sc(=NC(=O)CS(=O)(=O)c1ccc(F)cc1)n2C	-18%	?	-5%	?	-73*	0%
CC1CN(S(=O)(=O)c2cccc(C(=O)OCc3cc(=O)oc4cc(O)ccc34)c2)CC(C)O1 (centres undefined)	22µM*	10µM*!	?	?	28	-2%
OCCCc1nc2ccccc2n1CCc1ccccc1	-3%	14%	0%	-2%	-20	14%
Cc1cccc(OCC(=O)NNC(=O)C2CCN(c3ncnc4sc(C)c(C)c34)CC2)c1	28µM*	-13%	-1%	-29%	-39	4%
COc1cc(NC(=O)CC(C)S(=O)(=O)c2cc3c4c(c2)CCN4C(=O)CC3)cc(OC)c1 (centres undefined)	-19%	.	-1%[46.1 µM]	.	-2	.
O=C(COC(=O)c1ccc(O)cc1)c1ccc2c(c1)OCCO2	0%	5%	-17%	28%	56	3%
O=C(CN1CCc2ccccc2C1)Nc1ccccc1N1CCCCCC1	?	?	-29%	18µM*	.	-11%
CCOc1ccc2oc(=O)cc(CN3CCN(c4ccc(OC)cc4)CC3)c2c1	-26%	.	9%[46.1 µM]	3%[46.1 µM]	40	.
Cc1ccc(Cl)cc1N1CCN(C(=O)c2ccc(CN3CCOCC3)cc2)CC1	.	25µM*	-30%	?	6	-5%

Bioassay records deposited in PubChem BioAssay by National Center for Advancing Translational Sciences (NCATS).
